Screening results deposited in PubChem by National Center for Advancing Translational Sciences (NCATS).
Shown are actives, neighbours in structure and some others; about 7.1% of the full set was active somewhere.
SW480 rerep = inducers of DNA re-replication in SW480 colon cancer cells; SW480 DNA re-replication, Hoechst DNA content imaging, 48 h; Potency, µM (top dose mostly 46.1 µM), without a hit: at the top dose re-replication activation, hits mostly activators; 340,000 compounds, 1.8% hits; also: potency is read from the fitted curve at half-maximal effect; % of control where 0% means no effect; nearly all actives have a fitted effect of over 55% in size
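Cells (250 per well) received 23 nL compound or DMSO by pin tool and were kept 48 hr at 37 C, 5% CO2. Nuclei were then stained with Hoechst for 40 min and scanned for DNA content.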
MCF10A rerep = induces DNA re-replication in MCF 10a normal breast cells; MCF 10A DNA re-replication, Hoechst nuclear intensity, 48 h; Potency, µM (titrated, usually from 46.1 µM), without a hit: at the top dose activity, positive = re-replication, most hits filed as activators; 350,000 compounds, 2.9% hits; AID 624296; also: potency is read from the fitted curve at half-maximal effect; % of control where 0% means no effect; nearly all actives have a fitted effect of over 50% in size
S2 tox = reduces viability in counter-screen for ATXN expression inhibitors; 400,000 compounds, 0.49% hits; S2 cells (HEK-293 line with an ATXN2-luciferase reporter) viability, CellTiter-Fluor protease fluorescence, 24 h; Potency, µM (top dose mostly 56.7 µM), actives largely listed as cytotoxic; AID 651635; also: potency is read from the fitted curve at half-maximal effect; nearly all actives have a fitted effect of over 40% in size
PINK1 expr mod = PINK1 expression modulation; Potency, µM (series often up to 76.6 µM), inactives show at the top dose activation (PINK1 increase), most hits filed as activators; 410,000 compounds, 0.2% hits; PINK1 immunofluorescence, high-content cytometry, 24 h; active = well fitted activation curve with a large enough effect; inconclusive = small, poorly fitted or top-dose-only effect; cell line not stated here; also: potency is read from the fitted curve at half-maximal effect; % of control where 0% means no effect; nearly all actives have a fitted effect of over 65% in size
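Measures PINK1 amount and localization on or inside mitochondria by immunofluorescence. Stable cells get compounds at 5 concentrations for 24 hours before fixation and staining; CCCP controls included.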
ATXN2 expr inh = ATXN2 expression inhibition | HEK-293 ATXN2-luciferase reporter, luminescence, 24 h | 360,000 compounds, 0.72% hits | Potency, µM (doses to about 57 µM), for inactives: at the top dose activity change, negative = inhibition, hits mostly inhibitors; also: potency is read from the fitted curve at half-maximal effect; % is scaled to controls: 0 for no effect and ±100 for the full control effect; nearly all actives have a fitted effect of over 55% in size
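qHTS (up to 57 uM final) was run with 24 h compound exposure of reporter cells at 37 °C. Each well was multiplexed: SteadyGlo luminescence measured ATXN2-luciferase expression after a fluorogenic Gly-Phe-AFC viability readout (25 uM final).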
IL-1B inflam inh = inhibitors of inflammasome signaling (IL-1 beta secretion); THP-1 LPS/ATP IL-1B secretion, AlphaLISA, 16 h; active compounds read low; activity change, % at 57.5 µM; 360,000 compounds, 4.7% hits; AID 743279; in the data active = activity change below about -50%; inconclusive = mostly about -30% to -49%; also: % is scaled to controls: 0 for no effect and ±100 for the full control effect
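THP-1 cells pretreated 1 hr with compounds (up to 57.5 uM final), then stimulated with LPS (250 ng/mL final) plus ATP (1.25 mM final); secreted IL-1B measured by AlphaLISA after 16 hr, decreased signal indicating inhibition.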
An asterisk follows results filed as active; i = inactive; ? = inconclusive; . = no result given; [ ] = remark or other dose. Unless noted, calls follow the shape of the dose curve; as a rule, active = well fitted curve in the direction sought with a large enough effect; inconclusive = small, poorly fitted or top-dose-only effect, or another doubt; inactive = no such curve, though single readings can be large; an effect the other way counts as inactive or inconclusive.

SMILES	SW480 rerep	MCF10A rerep	S2 tox	PINK1 expr mod	ATXN2 expr inh	IL-1B inflam inh
CCc1nc(N)nc(N)c1-c1ccc(NCCN)c([N+](=O)[O-])c1	3%	11%	?	-1%	-32%	5
CCCCC(CC)CNC(=O)CCCCCn1c(=O)[nH]c2ccsc2c1=O (centres undefined)	.	.	?	2%	-23%	.
COc1ccc(-n2cc(C(=O)NCc3ccccc3)c3ccccc3c2=O)cc1	.	.	.	2%	.	.
Cc1nc(Cc2nnc(SCC(=O)N3c4ccccc4NC(=O)C3(C)C)o2)cs1	.	.	i	1%	.	32
COc1cc(C(=O)NCC(c2cccs2)S(=O)(=O)c2ccc(F)cc2)cc(OC)c1OC (centres undefined)	.	.	i	0%	-2%	.
Cc1coc2c1C(=O)C(=O)c1c-2ccc2c1CCCC2(C)C	8%	?	i	0%	12%	31
Cc1nc2c(OCc3ccc(OC(F)F)cc3)cccn2c1N(C)C(=O)CCC1CCCC1	.	.	.	8%	?	-58*
O=C1C(Cl)=C(NCCc2ccccc2)C(=O)c2ccccc21	5.2µM*	?	i	1%	32µM*	?
CCCCNCC#CCOc1cc(C)ccc1C(C)C	-1%	2%	?	14%	.	-70*
COc1cc(/C=C2/C=Cc3ccccc32)ccc1N(C)C	.	.	.	9%	.	.
CCn1cc(CN2CCCC(C(=O)Nc3cccc(-c4cc5ccccc5[nH]4)c3)C2)c(C)n1 (centres undefined)	?	?	i	3%	?	-53*
Cc1nc(CSc2ccc(Cl)cc2)cc(NCc2ccccc2)n1	1%	8%	i	15%	38%	20
O=C(/C=C/Sc1ccccc1)c1ccccc1	21µM*	5.2µM*	.	.	?	-104*
O=C(O)CCCC/C=C(\c1ccccc1)c1cccnc1	-4%	-3%	.	.	.	.
COc1ccc([N+](=O)[O-])cc1NCc1ccccc1	1%	3%	i	18%	13%	-89*
CCOC(=O)c1c(CN2CCNCC2)nc2ccc(Cl)cc2c1-c1ccccc1	?	?	?	-2%	?	-64*
Cc1cccc(C(=O)NCC(c2ccc3c(c2)OCO3)N2CCOCC2)c1 (centres undefined)	.	.	i	-2%	15%	.
COc1ccccc1C(=O)NNC1CC(=O)N(c2ccc3c(c2)OCCO3)C1=O (centres undefined)	-6%	-11%	i	3%	1%	21
Nc1ncnc2c1c(-c1cccc(OCc3ccccc3)c1)cn2C1CC(CN2CCCC2)C1 (centres undefined)	.	.	.	.	31µM*	.
COc1ccc(NS(=O)(=O)c2ccc(Cl)c(N)c2)cc1Br	3%	17%	i	6%	4%	-13
O=C(Cc1coc2cc3c(cc12)CCC3)NCC1(N2CCCCC2)CCCCC1	-6%	9%	i	1%	1%[11.3 µM]	-82*
CCOC(=O)/C(=C\C=C\c1ccccc1)NC(=O)c1ccccc1	-2%	-3%	i	-1%	3%	-90*
Cc1ccc(S(=O)(=O)N2CCOCC2)cc1NC(=O)COC(=O)c1cnc(Cl)c(Cl)c1	0%	-2%	i	3%	-10%	-87*
COc1ccc(S(=O)(=O)N2CCCCC2)cc1NC(=O)[C@@H]1CCCN1C(=O)c1cccs1	13%	6%	i	1%	-13%	0
CC(NC(=O)CN(c1ccc(Cl)cc1Cl)S(=O)(=O)c1ccccc1)c1ccccc1 (centres undefined)	.	.	?	2%	-39%	.
SMILES	SW480 rerep	MCF10A rerep	S2 tox	PINK1 expr mod	ATXN2 expr inh	IL-1B inflam inh
CC(=O)c1cccc(CN2CCC(C(=O)Nc3ccc(-c4cccc(C)c4)cc3)CC2)c1	?	?	?	-2%	?	-62*
CC1(C)Cc2c(sc3nc(-c4ccccc4)n(N)c(=O)c23)CO1	-5%	?	i	-1%	19%	-76*
CC(C)(C)c1ccc(C(=O)Nc2sc3c(c2C(=O)O)CCC3)cc1	-4%	21µM*	i	-1%	-23%	17
Cc1nonc1NC(=O)CSc1nc(CCC2CCCC2)nc2ccccc12	-5%	7.3µM*	i	-1%	.	-7
COc1ccccc1-c1nnc(C2CCN(S(=O)(=O)c3ccccc3)CC2)o1	.	.	i	1%	2%	.
O=C(CN(C1CCCCC1)C1CCCCC1)N1CCc2ccccc2C1	?	?	i	?	-18%	-99*
Cc1cc(NC(=O)c2c(C)noc2C)no1	?	16µM*	i	4%	-6%	20
CCC(=O)Nc1cc(-c2cccc(C)c2)nn1-c1ccccc1	.	.	i	1%	31%	.
CN(C)CC/C=C1\c2cc(F)ccc2CSc2ccccc21	14%	9%	?	13%	-10%	-57*
CCc1ccc(/C=N/NC(=O)c2cc(-c3cccc([N+](=O)[O-])c3)n[nH]2)cc1	23µM*	5.2µM*	i	16%	-23%	16
O=[N+]([O-])c1c(C(Cl)Cl)nn(-c2ccccc2)c1N1CCOCC1	?	-1%	i	3%	-11%[11.3 µM]	-81*
Cc1ccc(C(=O)c2c(C)oc3c2C(=O)C(=O)c2ccccc2-3)cc1	13µM*	18µM*	.	-3%	?	-121*
CC1CCCN(C(=O)c2ccc3c(=O)n4nc(Nc5ccccc5)sc4nc3c2)C1 (centres undefined)	.	.	i	1%	.	-15
CN(CC(=O)Nc1ccc(F)cc1F)S(=O)(=O)c1cccc2nsnc12	.	.	i	1%	0%	.
COc1ccccc1CC(=O)Nc1ccccc1O	0%	-2%	i	-1%[38.3 µM]	1%	6
COc1cccc(CNC(=O)CN2C(=O)N(c3c(C)cccc3C)S(=O)(=O)c3ccccc32)c1OC	.	.	i	1%	-7%	.
CSCCC(C(=O)NCc1ccccc1)n1c(C2CCN(C(C)=O)CC2)nc2ccccc21 (centres undefined)	.	.	.	.	.	-52*
O=c1/c(=C\c2ccc(O)cc2)sc2nc(-c3ccccc3)c(-c3ccccc3)n12	3%	10%	i	11%	-12%	-57*
Nc1n[nH]c(N)c1N=Nc1ccccc1	16µM*	-13%	i	1%	2%	-66*
COc1ccc(/C=C2/CCC(CN3CCOCC3)C2=O)cc1 (centres undefined)	15µM*	?	?	-5%	6.7µM*	-103*
Cc1nn(Cc2c(Cl)cccc2Cl)c(Cl)c1/C=N/NC(=O)c1cccnc1	?	21µM*	i	6%	-3%	-1
CCOC(=O)c1ccc2c(c1)N(Cc1ccc(F)cc1Cl)C(=O)c1ccccc1S2	.	.	.	1%	.	.
